Sfp PPTase inh – inhibitors of Bacillus subtilis Sfp phosphopantetheinyl transferase | Biochemical Sfp PPTase activity, qHTS | Q9F4F7 | Potency, µM, for the others: largest response in the series, negative = inhibition, hits mostly inhibitors | 310,000 tested, 3.5% active;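 note: the enzyme is Sfp with the accession as filed and its product quenches rhodamine fluorescence; 0% = enzyme reaction without inhibitor and -100% = no enzyme wells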
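After 15 min at room temperature with compound, 15 nM Sfp received 5 uM rhodamine-CoA plus 12.5 uM BHQ-2-ybbR (50 mM Hepes pH 7.6, 10 mM MgCl2). Rate came from the fluorescence difference over 30 min, ex 525/em 598 nm.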
TDP1 block – TDP1 (human) enzyme inhibition. Q9NUW8. recombinant TDP1, AlphaScreen DNA substrate cleavage. Potency, µM (top dose mostly 130 µM), without a hit: at the highest dose activity change, negative = inhibition, actives largely listed as inhibitors. 350,000 tested, 0.28% active. AID 485290; note: % is set by controls: 0 for no effect and ±100 for the full control effect; nearly all actives have a fitted effect of over 40% in size
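E. coli-derived human Tdp1, 1 nM final. Cpd preinc 15 min RT; substrate 15 nM final, 5 min RT; AS bead mix 10 ug/ml final, 10 min RT. Signal loss = tyrosine-FITC cleavage. No-enzyme wells = max signal.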
G9a block – blocks human histone lysine methyltransferase G9a; G9a H3K9 monomethylation, AlphaScreen, 2 h; Potency, µM (doses to about 102 µM), without a hit: at the highest dose activity, negative = inhibition, hits mostly inhibitors; 350,000 tested, 8.8% active; AID 504332; note: % is set by controls: 0 for no effect and ±100 for the full control effect; nearly all actives have a fitted effect of over 75% in size
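Compounds were preincubated with 20 nM G9a for 15 min, after which biotinylated H3K9 peptide (500 nM) and SAM (20 uM) started a 2 h room-temperature reaction. Monomethylated product was quantified by antibody-based AlphaScreen chemiluminescence.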
BAZ2B inh – blocks human BAZ2B. Q9UIF8. AlphaScreen BAZ2B-H3K14Ac peptide displacement. Potency, µM (highest dose often 114 µM), inactives show top-dose activity change, negative = inhibition, hits mostly inhibitors. 360,000 tested, 4.4% active. AID 504333; note: % is set by controls: 0 for no effect and ±100 for the full control effect; nearly all actives have a fitted effect of over 60% in size
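Multi-concentration screen (max 110 uM) measuring displacement of acetylated histone H3 peptide from BAZ2B by AlphaScreen, using 50 nM protein, 50 nM peptide and 10 ug/mL streptavidin donor plus Ni-chelate acceptor beads.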
HP1b binding inh – blocks HP1-beta chromodomain binding to methylated histone tails; AlphaScreen HP1-beta / biotin-H3K9me3 peptide binding; Potency, µM (series often up to 114 µM), for inactives: at the top dose activity change, negative = inhibition, most hits filed as inhibitors; 390,000 tested, 0.56% active; AID 540317; note: nearly all actives have a fitted effect of over 70% in size
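AlphaScreen: HP1-beta (50 nM) preformed 30 min with biotin-H3(1-18)K9me3 peptide (50 nM) in PBS pH 7.4, 0.01% Tween-20. Compound added for 30 min at RT, then streptavidin donor/nickel chelate acceptor beads (10 ug/mL) for 30 min.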
JMJD2A Tudor – JMJD2A Tudor domain (human) inhibition; 390,000 tested, 4.4% active; AlphaScreen JMJD2A-Tudor / H3K4me3 peptide binding; Potency, µM (doses to about 114 µM), inactives show at the top dose activity change, negative = inhibition, hits mostly inhibitors; note: % is set by controls: 0 for no effect and ±100 for the full control effect; nearly all actives have a fitted effect of over 50% in size
Target sequence (O75164 whole entry, looked up, the tested form may be a part): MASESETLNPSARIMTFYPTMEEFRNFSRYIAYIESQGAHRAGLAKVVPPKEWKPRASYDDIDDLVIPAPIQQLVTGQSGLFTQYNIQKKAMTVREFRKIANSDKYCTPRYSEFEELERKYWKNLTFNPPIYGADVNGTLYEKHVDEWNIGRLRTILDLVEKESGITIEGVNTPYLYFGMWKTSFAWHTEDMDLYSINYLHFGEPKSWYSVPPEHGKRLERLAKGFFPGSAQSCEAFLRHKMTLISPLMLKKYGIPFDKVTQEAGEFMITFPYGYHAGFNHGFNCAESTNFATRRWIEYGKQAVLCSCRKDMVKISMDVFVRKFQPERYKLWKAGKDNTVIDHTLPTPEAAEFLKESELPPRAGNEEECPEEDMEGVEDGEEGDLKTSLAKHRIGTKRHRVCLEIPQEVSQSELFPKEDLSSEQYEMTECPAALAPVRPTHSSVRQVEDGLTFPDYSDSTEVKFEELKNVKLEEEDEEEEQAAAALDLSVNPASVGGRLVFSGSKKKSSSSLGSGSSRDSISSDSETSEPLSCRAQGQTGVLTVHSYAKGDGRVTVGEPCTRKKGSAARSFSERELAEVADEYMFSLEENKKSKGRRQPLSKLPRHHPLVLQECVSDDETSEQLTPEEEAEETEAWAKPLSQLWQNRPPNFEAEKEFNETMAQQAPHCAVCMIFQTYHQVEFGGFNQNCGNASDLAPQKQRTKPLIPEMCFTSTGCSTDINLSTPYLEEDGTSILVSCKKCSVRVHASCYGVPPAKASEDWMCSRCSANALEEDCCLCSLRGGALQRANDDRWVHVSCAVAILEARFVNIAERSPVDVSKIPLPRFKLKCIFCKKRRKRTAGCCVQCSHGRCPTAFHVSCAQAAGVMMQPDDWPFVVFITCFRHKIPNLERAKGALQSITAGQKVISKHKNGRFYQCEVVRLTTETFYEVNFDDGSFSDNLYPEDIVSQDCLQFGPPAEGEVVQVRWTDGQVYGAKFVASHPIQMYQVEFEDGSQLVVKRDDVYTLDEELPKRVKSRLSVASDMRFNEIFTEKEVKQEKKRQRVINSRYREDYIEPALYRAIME
* hit, by the source's call; [ ] = dose if it differs, or a comment. The list is not random: actives were taken first. Their share in the collection is about 12%. Calls come from the whole dose curve; as a rule, active = well fitted curve in the direction sought with a large enough effect; inconclusive = small, poorly fitted or top-dose-only effect, or another doubt; inactive = no such curve, though single readings can be large; an effect the other way counts as inactive or inconclusive. Potency is the fitted concentration of half-maximal effect.

Results for CCOc1ccc(-c2cnc(NCc3cccc(Cl)c3)n2C)cc1 ?
TDP1 block: 8%; G9a block: 7.9µM*; BAZ2B inh: inconclusive; HP1b binding inh: inconclusive; JMJD2A Tudor: 20µM*

Results for C/C(=N\Nc1ccc([N+](=O)[O-])cc1)c1cccc(N)c1 ?
Sfp PPTase inh: -7%; TDP1 block: 5%; G9a block: -4%; BAZ2B inh: inconclusive; HP1b binding inh: inconclusive; JMJD2A Tudor: inconclusive

Results for COc1ccc(/C=C/C(=O)c2cc(F)ccc2OC(=O)c2ccc(OC)c(OC)c2)cc1OC ?
Sfp PPTase inh: 0%; TDP1 block: -6%; G9a block: 56µM*; BAZ2B inh: inconclusive; HP1b binding inh: 33%; JMJD2A Tudor: -28%

What do the screens show for `CC1(C)c2ssc(=S)c2-c2ccccc2N1C(=O)CSC1=NCCS1`?
Sfp PPTase inh: -4%; TDP1 block: 14%; G9a block: 25µM*; BAZ2B inh: 25µM*; HP1b binding inh: inconclusive; JMJD2A Tudor: 8.9µM*

Results for COCCN=C1NC(=O)C(CC(=O)Nc2cccc(Cl)c2C)S1 (stereo not given) ?
Sfp PPTase inh: -9%; TDP1 block: 4%; G9a block: 50µM*; BAZ2B inh: 2%; HP1b binding inh: 28%; JMJD2A Tudor: -12%

What do the screens show for `CC(C)SC1=NC(C)(C)C=C(/C=C/c2c(Cl)cccc2Cl)N1`?
Sfp PPTase inh: -15%; TDP1 block: 7%; G9a block: 45µM*; BAZ2B inh: -15%; HP1b binding inh: 58%; JMJD2A Tudor: -3%

What do the screens show for `CN(C)CCN(C(=O)c1ccc(S(=O)(=O)N(C)c2ccccc2)cc1)c1nc2cc3c(cc2s1)OCCO3`?
Sfp PPTase inh: 1%; TDP1 block: 3%; G9a block: 40µM*; BAZ2B inh: inconclusive; HP1b binding inh: -11%; JMJD2A Tudor: inconclusive

Results for CCCCNc1c(-c2ccc(OC)c(SC3CCCCC3)c2)nc2cc(C)ccn12 ?
TDP1 block: 6%; G9a block: 14%[2.33 µM]; BAZ2B inh: inconclusive; HP1b binding inh: -15%; JMJD2A Tudor: 56µM*

Results for COc1ccc(-c2nc3sc(CCNC(=O)Cc4ccc(F)cc4)c(C)n3n2)cc1 ?
TDP1 block: 5%; G9a block: -13%[59 µM]; BAZ2B inh: -1%; HP1b binding inh: 38%; JMJD2A Tudor: -12%

Results for COc1cc(OC)cc(C(=O)Nn2cc(C(=O)Nc3ccccc3F)c3ccccc3c2=O)c1 ?
Sfp PPTase inh: 6%; TDP1 block: 3%; G9a block: -14%; BAZ2B inh: -34%; HP1b binding inh: 10%; JMJD2A Tudor: -18%

What do the screens show for `O=C(Cc1sc(Nc2ccccc2)nc1-c1ccccc1)NCc1ccccc1`?
Sfp PPTase inh: inconclusive; TDP1 block: -3%; G9a block: 50µM*; BAZ2B inh: -7%; HP1b binding inh: inconclusive; JMJD2A Tudor: -29%

How did Cc1cccc(OCC(=O)NN2C(=O)C3C4C=CC(O4)C3C2=O)c1 (stereo not given) do in these assays?
Sfp PPTase inh: 40µM*; TDP1 block: 5%; G9a block: 8.9µM*; BAZ2B inh: -12%; HP1b binding inh: 0%; JMJD2A Tudor: -11%

What do the screens show for `Cc1ccc(-n2nc3ccc(NC(=O)C(C)C)cc3n2)cc1`?
Sfp PPTase inh: -2%; TDP1 block: 6%; G9a block: 13µM*; BAZ2B inh: inconclusive; HP1b binding inh: 5%; JMJD2A Tudor: -13%

Results for Cc1ccc2[nH]c(=O)c(CN(CC3CCCO3)C(=S)NCc3ccco3)cc2c1 (stereo not given) ?
Sfp PPTase inh: -5%; TDP1 block: -14%; G9a block: -8%[59 µM]; BAZ2B inh: -38%; HP1b binding inh: 6%; JMJD2A Tudor: -9%

What do the screens show for `CC(=O)O[C@@H]1[C@@H](O)CN[C@@H]1Cc1ccccc1`?
Sfp PPTase inh: -9%; TDP1 block: 1%; HP1b binding inh: 7%; JMJD2A Tudor: -16%

Results for O=C(NCc1ccccc1)c1ccc(NC(=O)C2CCCO2)cc1 (stereo not given) ?
Sfp PPTase inh: 18%; TDP1 block: 5%; G9a block: 20µM*; BAZ2B inh: -31%; HP1b binding inh: 36%; JMJD2A Tudor: -6%

Results for Fc1ccc(NC(=S)NCc2ccccn2)cc1 ?
Sfp PPTase inh: 5%; TDP1 block: 6%; G9a block: 28%[0.501 µM]; BAZ2B inh: -2%; HP1b binding inh: 21%; JMJD2A Tudor: -35%

Results for C#CCN(CC=C)C(=O)CCc1nnc(COc2ccccc2)o1 ?
Sfp PPTase inh: 11%; TDP1 block: -7%; G9a block: 32%; BAZ2B inh: -14%; HP1b binding inh: 65%; JMJD2A Tudor: -7%

How did Cn1ncc(Cl)c1C(=O)N/N=C/c1ccccn1 do in these assays?
Sfp PPTase inh: inconclusive; TDP1 block: 8%; G9a block: 61%[59 µM]; BAZ2B inh: 22µM*; HP1b binding inh: 22%; JMJD2A Tudor: inconclusive

How did Nc1nc(CN2CCN(c3ccccn3)CC2)nc(Nc2ccc(Cl)cc2)n1 do in these assays?
Sfp PPTase inh: 10%; TDP1 block: 6%; G9a block: 50µM*; BAZ2B inh: 50µM*; HP1b binding inh: 13%; JMJD2A Tudor: inconclusive

Results for C/C(=N\NC(=O)c1cc(C)nc2ccc(C)cc12)c1ccncc1 ?
Sfp PPTase inh: 14%; TDP1 block: 4%[56.1 µM]; G9a block: 25%; BAZ2B inh: -4%; HP1b binding inh: 43%; JMJD2A Tudor: -2%

Results for Cc1cccc(CS(=O)(=O)c2ncc(Cl)c(C(=O)Nc3nnc(C(C)C)s3)n2)c1 ?
Sfp PPTase inh: -29%; TDP1 block: 5%; G9a block: inconclusive; BAZ2B inh: inconclusive; HP1b binding inh: 31%[57 µM]; JMJD2A Tudor: inconclusive

What do the screens show for `O=C1c2ccccc2C(Nc2ccc3c(c2)OCCO3)N1Cc1ccc2c(c1)OCO2` (stereo not given)?
Sfp PPTase inh: -2%; TDP1 block: 13%; G9a block: inconclusive; BAZ2B inh: 35µM*; HP1b binding inh: -25%; JMJD2A Tudor: 40µM*

Results for Cc1cc(C)n2cc(CSCC(=O)O)nc2n1 ?
Sfp PPTase inh: -30%; TDP1 block: -2%; G9a block: 45µM*; BAZ2B inh: inconclusive; HP1b binding inh: 18%; JMJD2A Tudor: -10%

Results for COc1cc(S(=O)(=O)N2CCOCC2)cc(C(=O)OCC(=O)NCc2ccco2)c1OC ?
TDP1 block: 1%; G9a block: 25%[59 µM]; BAZ2B inh: 5%; HP1b binding inh: 26%; JMJD2A Tudor: -6%

Results for O=C1CSC(c2cn(-c3ccccc3)nc2-c2cc3ccccc3o2)N1Cc1ccccc1 (stereo not given) ?
Sfp PPTase inh: 11%; TDP1 block: 0%; G9a block: 11%; BAZ2B inh: inconclusive; HP1b binding inh: 11%; JMJD2A Tudor: -27%
